HT1080 IDH1KD tx: qHTS for induction of synthetic lethality in tumor cells producing 2HG: qHTS for the HT-1080-IDH1KD cell line. HT-1080 IDH1 knockdown viability, ATP luminescence, 48 h. Potency, µM (series often up to 46.1 µM), for inactives: at the top dose activity, negative = toxicity, most hits filed as cytotoxic. hit rate 2% among 360,000. AID 686971, 2013;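 note: potency is the fitted concentration of half-maximal effect; 0% = DMSO wells and -100% = cell-free medium wells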
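IDH1KD HT-1080 cells, 750/well, RPMI + 5% FBS; compound pinned after 2 h settling; 48 h, 37 °C; CellTiter-Glo luminescence; % activity normalised to DMSO and no-cell wells; curves fitted, classed by r2 and efficacy.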
IL1B secr inh: qHTS for Inhibitors of Inflammasome Signaling: IL-1-beta AlphaLISA Primary Screen | THP-1 LPS/ATP IL-1B secretion, AlphaLISA, 16 h; stronger effect = lower value | activity change, % at 57.5 µM | hit rate 4.7% among 360,000 | AID 743279, 2014; in the data active = activity change below about -50%; inconclusive = mostly about -30% to -49%
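THP-1 cells pretreated 1 hr with compounds (up to 57.5 uM final), then stimulated with LPS (250 ng/mL final) plus ATP (1.25 mM final); secreted IL-1B measured by AlphaLISA after 16 hr, decreased signal indicating inhibition.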
HT1080NT lethal: qHTS for induction of synthetic lethality in tumor cells producing 2HG: qHTS for the HT-1080-NT fibrosarcoma cell line; Potency, µM (doses to about 46.1 µM), for inactives: top-dose activity, negative = less viability, most hits filed as cytotoxic; HT-1080-NT fibrosarcoma viability, CellTiter-Glo ATP luminescence, 48 h; hit rate 1.6% among 360,000;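 note: NT is the 2HG producing partner of a matched IDH1 knockdown line; potency is the fitted concentration of half-maximal effect; 0% = DMSO-treated cells and -100% = media-only wells without cells; nearly all actives have a fitted effect of over 55% in size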
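A 48-hour cytotoxicity screen used HT-1080-NT cells plated 2 hours before compound delivery. ATP-based CellTiter-Glo luminescence measured viability, normalized to DMSO and no-cell controls.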
DT40 TDP1 no CPT: qHTS for Inhibitors of human tyrosyl-DNA phosphodiesterase 1 (TDP1): qHTS in cells in absence of CPT; DT40 Tdp1-/- hTDP1 cells, no CPT, ATP luminescence, 48 h; Potency, µM (doses to about 46.2 µM), inactives show at the top dose activity change, negative = growth inhibition, most hits filed as inhibitors; hit rate 15% among 420,000; AID 686978, 2013; note: potency is the fitted concentration of half-maximal effect; nearly all actives have a fitted effect of over 55% in size
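Growth kinetics read by CellTiter-Glo luminescence after ≥48 hr at 37 °C. Cells: DT40 Tdp1-/- stably carrying human TDP1, 400 per well, compound exposure in the absence of CPT (DMSO vehicle).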
TDP1 cell CPT: qHTS for Inhibitors of human tyrosyl-DNA phosphodiesterase 1 (TDP1): qHTS in cells in presence of CPT. chicken DT40 Tdp1-/-;hTDP1 cells + 20 nM CPT, ATP luminescence, 48 h. Potency, µM (titrated, usually from 46.2 µM), for inactives: top-dose activity change, negative = growth inhibition, usual class: inhibitors. hit rate 12% among 420,000. AID 686979, 2013; note: potency is the fitted concentration of half-maximal effect; nearly all actives have a fitted effect of over 55% in size
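Chicken DT40 Tdp1-/- cells stably complemented with human TDP1 were seeded at 400 cells/well in medium containing 20 nM camptothecin, exposed to pin-transferred compounds, and grown at 37 °C for at least 48 hr. Viability was read as ATP luminescence.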
ELG1 DNA repair: qHTS screen for small molecules that inhibit ELG1-dependent DNA repair in human embryonic kidney (HEK293T) cells expressing luciferase-tagged ELG1 | HEK293T ELG1-luciferase reporter, luminescence, 16 h; DNA damage induced by 5-fluorouridine | Potency, µM (titrated, usually from 46.1 µM), without a hit: top-dose activity change, negative = inhibition, most hits filed as inhibitors | hit rate 2.3% among 330,000; note: potency is the fitted concentration of half-maximal effect; nearly all actives have a fitted effect of over 55% in size
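Reporter activity after DNA damage by 5-fluorouridine is monitored. Compound-treated cells incubate 16 hr at 37 °C, then ONE-Glo is added for 30 min before luminescence reading.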
* = called active by the depositor; u = inconclusive; x = no result given; [ ] = remark or other dose. This is a sample that favours compounds with a hit; in the whole collection about 19% have one here. Unless noted, calls come from the whole dose curve; as a rule, active = well fitted curve in the direction sought with a large enough effect; inconclusive = small, poorly fitted or top-dose-only effect, or another doubt; inactive = no such curve, though single readings can be large; an effect the other way counts as inactive or inconclusive. Unless noted, % is set by controls: 0 for no effect and ±100 for the full control effect.

SMILES	HT1080 IDH1KD tx	IL1B secr inh	HT1080NT lethal	DT40 TDP1 no CPT	TDP1 cell CPT	ELG1 DNA repair
COc1ccc(-c2csc(N(CCCN(C)C)C(=O)c3ccc(C)cc3)n2)cc1	u	-79*	u	16µM*	u	-19%
Cc1ccc(OCC(=O)Nc2ccc(O)c(-c3nc4cc(C)c(C)cc4o3)c2)cc1	x	x	x	1.6µM*	u	x
CCCCc1ccc(NC(=S)NCc2cccc(OC)c2)cc1	-16%	-79*	-10%	u	u	-17%
O=C(C1CCCN(S(=O)(=O)c2ccc(F)cc2)C1)N1CCCCC1 (stereo unspecified)	7%	32	7%	23µM*	-15%	15%
CN(CCCC1CCCC1)C(=O)c1cc(COc2ccc(F)c(F)c2)on1	0%	-8	-2%	-25%	u	-3%
COc1ccc(NCC(O)COc2ccc(C(C)(C)C)cc2)cc1 (stereo unspecified)	u	-65*	u	u	u	7%
CCOC(=O)c1sc(N2C(=O)c3oc4ccc(F)cc4c(=O)c3C2c2ccc(O)cc2)nc1C (stereo unspecified)	x	x	x	-18%	10%	x
COc1ccc(C(CNC(=O)COc2cc(C)c(Cl)c(C)c2)N2CCCCC2)cc1 (stereo unspecified)	-2%	u	-1%	16µM*	23µM*	-2%
O=C(NCc1ccc(F)c(F)c1)C1Cc2c(-c3ccc4c(c3)OCO4)ccnc2O1 (stereo unspecified)	u	0	u	2.9µM*	2.3µM*	x
C=CCn1c2ccccc2c(=O)c2cc(C#CC3(O)CCCCC3)ccc21	-27%	-57*	u	18µM*	16µM*	u
O=C(NCc1ccco1)C(c1ccc(F)cc1)N(C(=O)Cc1cccs1)c1cccnc1 (stereo unspecified)	-11%	-15	18%	-20%	-5%	-14%
COc1ccc([N+](=O)[O-])cc1N(CC(O)CN1C(=O)NC(C)(C)C1=O)S(=O)(=O)c1ccc(C)cc1 (stereo unspecified)	4%	-11	-1%	-23%	-11%	x
COc1ccc(OC)c(S(=O)(=O)N2CCC(c3nc4ccccc4[nH]3)CC2)c1	-2%	-11	-1%	u	u	-15%
Cc1cc(C(=O)OC(C(=O)Nc2ccc(C)c(Cl)c2)c2ccccc2)c(C)o1 (stereo unspecified)	-18%	-26	-19%	29µM*	23µM*	-25%
CNc1ncnc2ccc(-c3ccccc3C)cc12	x	x	x	23µM*	13µM*	x
CCN(CC)Cc1c(NC(=O)c2ccc(OC)cc2)sc2c1CCCC2	x	x	x	u	18µM*	x
CCCOC(=O)c1ccc(Oc2coc3c(CN(CC)CC)c(O)ccc3c2=O)cc1	15%	-5	16%	u	-7%	2%
OC[C@@H]1CN(CCN2CCOCC2)C[C@H](n2cnc3c(N4CCCC4)ncnc32)O1	u	20	u	-6%	6%	x
Cc1nc(N2CCN(Cc3ccccc3)CC2)c(C#N)c2c1COC(C)(C)C2	-4%	-2	-2%	26µM*	u	7.3µM*
C=CCn1c(SCC(=O)NCCCC)nc2scc(-c3ccco3)c2c1=O	-12%	-68*	-14%	u	u	u
COc1cccc(C(=O)NNC2=C(C(=O)C(F)(F)F)CCC2)c1	12µM*	122	u	1.5µM*	2.1µM*	u
Cc1nn(CC(=O)NC2CC2)c(C)c1S(=O)(=O)N(C)C	2%	22	2%	-20%	-6%	x
COc1ccc(CCNc2cc(N3CCN(C(=O)c4ccc(C)cc4)CC3)ccc2[N+](=O)[O-])cc1OC	x	x	x	x	x	2.1µM*
C/C=C/c1cc(CN2CCN(c3ccccc3)CC2)c(O)c(OC)c1	-24%	14	u	12%	-17%	19%
CCN(CC)S(=O)(=O)c1cc(NC(=S)NC(=O)C2CCCC2)ccc1C	-19%	-18	-11%	18µM*	23µM*	u
SMILES	HT1080 IDH1KD tx	IL1B secr inh	HT1080NT lethal	DT40 TDP1 no CPT	TDP1 cell CPT	ELG1 DNA repair
Cc1ccc(OCc2cc(C(=O)N(C)CCc3nc4ccccc4[nH]3)no2)cc1C	-10%	9	u	21µM*	15µM*	u
CC(=O)N1CCCc2cc(S(=O)(=O)N3CCC(C(=O)NCc4cccc(C)c4)CC3)ccc21	x	x	x	u	-57%	x
Cc1ccc(SCC(=O)Nc2ccc(O)c(-c3nc4cc(C)ccc4o3)c2)cc1	x	x	x	21µM*	u	x
COc1cccc(OC(=O)N2CCOCC2)c1	15%	10	5%	-14%	7%	u
CCOC(=O)c1c(NC(=O)CSc2ncnc3ccccc23)sc(C)c1C	9%	24	23%	15µM*	u	12µM*
COc1ccc(-c2nc3c(C)cc(Br)cn3c2Cc2ccsc2)cc1OC	u	-3	u	u	u	x
C/C(=N\Nc1nc(C(C)(C)C)cs1)c1ccccc1	-14%	0	4%	23µM*	23µM*	u
O=C(N/N=C/c1ccccn1)c1ccccc1	-23%	73	-3%	18µM*	u	u
CSCC[C@H](NC(=O)C1=NN(c2c(F)c(F)cc(F)c2F)C(=O)CC1)c1nc2ccccc2[nH]1	3%	0	15%	23%	-1%	0%
CC1(C)Cc2nc3sc4c(OCc5ccccc5)ncnc4c3cc2CO1	3%	55	10%	18µM*	u	-1%
COc1ccccc1-n1cc(CN2CCCC(CO)(Cc3cccc(Cl)c3)C2)cn1 (stereo unspecified)	-2%	0	0%	23µM*	u	-10%
CC(C)c1nc(N2CCN(C(=O)c3ccco3)CC2)c(C#N)c2c1COC(C)(C)C2	u	u	u	21µM*	15µM*	u
COc1ccccc1CNC(=O)c1ccccc1OCc1ccc(F)cc1	2%	14	3%	u	u	-28%
CN(CC(=O)NCc1ccc(Cl)cc1)S(=O)(=O)c1ccc2c(c1)c(=O)n(C)c(=O)n2C	x	x	x	-21%	-5%	x
COc1ccc(NS(=O)(=O)c2cccc(C(=O)N/N=C/c3cn(-c4ccccc4)nc3-c3ccc(OC)cc3)c2)cc1	19%	-9	18%	-21%	u	0%

Compound activity deposited in PubChem BioAssay by National Center for Advancing Translational Sciences (NCATS).
